Screening data as filed in PubChem BioAssay.
Sampled rows, rich in hits. Any-hit rate of the full collection: about 2.4%.
D2 antagonist = D2 dopamine receptor (human) antagonism; P14416; HEK293 TREx D2 cells, calcium flux, dopamine EC80; inhibition, % at 10 µM; 340,000 tested, 2% active; AID 485344; in the data active = inhibition above about 30%; inactive = below that, where a call was filed
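Compounds are added to dye-loaded, induced HEK293 T-REx cells coupled to calcium release via D2; after a 3 min kinetic read an EC80 dopamine stimulus is given and fluorescence is recorded for 3 more min.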
D2 ag-1 = agonists of human D2 dopamine receptor | P14416 | HEK293 T-REx D2 cells, calcium flux agonist mode | activation, % at 2 µM | 340,000 tested, 0.53% active | AID 485358;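 active = activation over 3 SD above normal in the single-dose calcium agonist read, cut at about 30% in these data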
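Calcium-flux readout, 1 cycle/sec over 180 s following compound pin transfer, in inducible HEK293 Trex D2 cells (force-coupled); dopamine controls included. Positive calcium responses during this window marked compounds as potential agonists.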
D2 PAM-1 = human D2 receptor positive allosteric modulation | P14416 | 360,000 tested, 0.23% active | DiscoveRx D2 beta-arrestin cells, luminescence, 90 min; 100% = 57 uM dopamine signal | potentiation, % (no concentration beside the values); in the data active = potentiation above about 50%; inconclusive = mostly about 30% to 49%
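PathHunter beta-arrestin assay in DiscoveRx D2 cells. Compounds were added with an EC20 of dopamine (50 nM final) for 90 min at 37 deg C. Luminescence was read 1 h after detection reagent, with 57 uM dopamine as the EC100 control.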
D2 ag-2 = human D2 receptor agonism in beta-arrestin assay; P14416; DiscoveRx PathHunter D2 beta-arrestin, luminescence, 90 min; 100% = 57 uM dopamine signal; activation, % (no concentration beside the values); 360,000 tested, 0.084% active; AID 624465; in the data active = activation above about 40%; inconclusive = between about 15% and that limit
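Agonist mode: compounds alone added to overnight-plated D2 PathHunter cells for 90 min at 37 C, with 57 uM final dopamine (EC100) defining full response. Beta-arrestin recruitment detected by chemiluminescent reagent, read after 1 h at ambient temperature.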
D2 PAM-2 = positive allosteric modulators of human D2 dopamine receptor. HEK293 T-REx D2, calcium flux, EC20 dopamine potentiation. P14416. 340,000 tested, 0.34% active. potentiation, % at 10 µM. AID 485347;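 active = potentiation over 3 SD above the plate norm, cut at about 30% in these data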
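Cells plated with tetracycline inducer and held overnight at 30 C; calcium dye loaded 30–90 min at room temperature; baseline taken, compound added and read 180 s; EC20 dopamine then added and read 180 s.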
D3 arrestin ag = D3 receptor agonism confirmed, beta-arrestin readout; shares compounds with D2 ag-1; DiscoveRx D3 beta-arrestin cells, luminescence, 90 min; Potency, µM (top dose mostly 76.9 µM), hits mostly activators; 2,300 tested, 4% active; AID 720506; note: nearly all actives have a fitted effect of over 70% in size
Target sequence (P35462 whole entry, looked up): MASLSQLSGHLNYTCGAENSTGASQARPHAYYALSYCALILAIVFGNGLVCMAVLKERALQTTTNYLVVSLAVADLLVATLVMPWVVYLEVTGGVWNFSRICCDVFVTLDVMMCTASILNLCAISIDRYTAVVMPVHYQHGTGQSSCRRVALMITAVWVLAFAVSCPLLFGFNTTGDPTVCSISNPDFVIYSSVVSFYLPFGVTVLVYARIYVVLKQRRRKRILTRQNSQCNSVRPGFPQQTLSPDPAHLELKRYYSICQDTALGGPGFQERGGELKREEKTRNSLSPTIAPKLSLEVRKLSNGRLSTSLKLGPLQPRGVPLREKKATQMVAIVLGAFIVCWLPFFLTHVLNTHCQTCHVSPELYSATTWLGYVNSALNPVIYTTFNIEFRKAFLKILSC
D2 ag-3 = activates human D2 dopamine receptor in D3 counterscreen; shares compounds with D2 ag-1; Potency, µM (doses to about 76.9 µM), hits mostly activators; DiscoveRx PathHunter D2 beta-arrestin, luminescence, 90 min; response scale: percent relative to full dopamine signal; 2,300 tested, 5.9% active; AID 720507; note: nearly all actives have a fitted effect of over 70% in size
Large screens that a line does not name were inactive (follow-up assays come after a bar, where shown). Unless noted, calls come from the whole dose curve; as a rule, active = well fitted activation curve with a large enough effect; inconclusive = small, poorly fitted or top-dose-only effect; inactive = flat fitted curve, though single readings scatter.

CCCC(c1nnnn1CCOC)N1CCN(Cc2ccccc2)CC1 (stereo not drawn)	D2 ag-1 33.0 | D3 arrestin ag inactive | D2 ag-3 inactive
Cc1ccc2nc(-c3ccsc3)c(Nc3ccc(Cl)cc3)n2c1	none (no result: D2 antagonist, D2 PAM-1, D2 ag-2)
CCN(CC)S(=O)(=O)c1cc(NC(=O)c2ccc(-n3cncn3)c([N+](=O)[O-])c2)ccc1C	D2 ag-1 57 | D3 arrestin ag inactive | D2 ag-3 inactive
CN1CCN(CCNC(=O)c2cnn(-c3ccc(Cl)cc3)c2C2CCN(C(=O)OC(C)(C)C)CC2)CC1	none (no result: D2 antagonist, D2 PAM-1, D2 ag-2)
Cc1ccc(SCC(=O)OCC(=O)N(CCC#N)c2ccccc2)cc1	D2 antagonist 33
Oc1ccc(Cl)cc1CNCc1ccc(Cl)cc1	none | D3 arrestin ag inactive | D2 ag-3 inactive
COc1ccc(CC(=O)NCCc2cnc[nH]2)cc1	none
COc1cccc(C2CC(c3ccccc3Cl)n3nc(N)nc3N2)c1 (stereo not drawn)	D2 ag-1 71 | D3 arrestin ag inactive | D2 ag-3 inactive
O=C(NCc1ccncc1)c1cn(-c2ccccc2)nc1-c1cccnc1	none
O=C(Nc1c(Cl)cccc1Cl)c1cc(-c2cccc(O)c2)on1	none (no result: D2 antagonist, D2 PAM-1, D2 ag-2)
CC(=O)N/C(=C/C(C)C)c1ccccc1	none | D3 arrestin ag inactive | D2 ag-3 inactive
COc1cc(CN2CCc3ccccc3C2)ccc1O	none
COc1ccc(C(=O)Nc2cccc3c2CCCC3)cc1	none
COc1ccc(NC(=O)c2cc3c(s2)-c2c(C)cccc2OC3)c(OC)c1	none (no result: D2 antagonist, D2 PAM-1, D2 ag-2)
COc1ccc(-c2cc(C(=O)Nc3ccccc3SC)no2)cc1	none (no result: D2 antagonist, D2 ag-1, D2 PAM-2)
COc1ccc(C2N(S(=O)(=O)c3ccc(C)cc3)CCN2S(=O)(=O)c2ccc(C)cc2)cc1	D2 antagonist 36.4
CC(C)c1cccc(-c2ccc3c(c2)S(=O)(=O)c2cccc(C(=O)O)c2C3=O)c1	none | D3 arrestin ag inactive | D2 ag-3 inactive
CC(C)CC(=O)N1CCN(Cc2ccc3c(c2)OCO3)CC1	D2 ag-1 80, D2 ag-2 inconclusive | D3 arrestin ag inactive | D2 ag-3 inconclusive
O=C(CSC1=NCCN1)Nc1ccccc1[N+](=O)[O-]	none
COc1ccc(-c2cc(C(=O)Nc3c(Cl)cccc3Cl)no2)cc1OC	none (no result: D2 antagonist, D2 PAM-1, D2 ag-2)
CCCCNc1nc(CC(C)=O)ns1	D2 antagonist 30.2, D2 ag-1 50.2 | D3 arrestin ag inactive | D2 ag-3 inactive
COc1ccccc1NC(=O)CSc1cn(CC(=O)N2CCCC2)c2ccccc12	none (no result: D2 antagonist, D2 PAM-1, D2 ag-2)
COc1ccccc1N1CCN(CCCNC(=O)Cn2ncc3c([nH]c4ccccc43)c2=O)CC1	D2 antagonist 90 | D3 arrestin ag inactive | D2 ag-3 inactive
O=C(CN1CCN(C(=O)c2ccco2)CC1)Nc1cccc(S(=O)(=O)N2CCCC2)c1	none | D3 arrestin ag inactive | D2 ag-3 inactive
CCc1ccc(NC(=O)C(=O)NCCc2sc(-c3ccc(OC)c(OC)c3)nc2C)cc1	none (no result: D2 antagonist, D2 PAM-1, D2 ag-2)
Cc1ccc(C)c(Cn2c(=O)n(CCCC(=O)NCc3ccc4c(c3)OCO4)c(=O)c3sccc32)c1	none (no result: D2 antagonist, D2 ag-1, D2 PAM-1, D2 ag-2)
COC(=O)C1CCN(CC(=O)Nc2ccc(C(=O)Nc3ccccc3OC)cc2)CC1	D2 ag-1 61.6, D2 ag-2 inconclusive | D3 arrestin ag inactive | D2 ag-3 inconclusive
CC(Sc1nnc(-c2cccnc2)n1N)C(=O)NCCC1=CCCCC1 (stereo not drawn)	D2 ag-1 47 | D3 arrestin ag inactive | D2 ag-3 inactive
COc1cccc(CN2CCN(C(=O)CC(C)C)CC2)c1	D2 ag-1 55 | D3 arrestin ag inactive | D2 ag-3 inactive
Cc1csc(NC(=O)c2cnc3ccccc3n2)n1	none | D3 arrestin ag inactive | D2 ag-3 inactive
